# Where “and” joins values, the source holds several entries; their conditions need not be identical. Equal values may be shown once. Records with an inconclusive call do not appear. A call without a number means that no potency is given here. Calls of active or inactive are those of the source. Calls come from the whole dose curve; as a rule, active = well fitted cell-killing curve with a large enough effect in the repeat runs; inconclusive = weak or mixed curves, or effect the other way; inactive = no such curve, though single readings can be large or run the other way.
# Assay: qHTS assay for identifying genotoxic compounds that show differential cytotoxicity against isogenic chicken DT40 cell lines with known DNA damage response pathways - wild type cell line (AID 743012); note: nearly all actives have a fitted effect of over 60% in size
# Conditions: DT40 wild type chicken cells viability, CellTiter-Glo, 40 h; series mostly up to 68.4 µM
# From the text: U.S. Tox21 Program National Center for Advancing Translational Sciences [NCATS] NIH Chemical Genomics Center [NCGC] U.S. Environmental Protection Agency [EPA] National Institutes of Environmental Health Sciences [NIEHS] National Toxicology Program [NTP] U.S. Food and Drug Administration [FDA] Tox21 Assay Overview: DNA repair pathways play a critical role in cellular homeostasis by repairing DNA damage induced by endogenous processes and xenobiotics. Isogenic chicken DT40 cell lines deficient in different DNA repair pathways can be used to identify genotoxic compounds and aid in characterizing the nature of the DNA damage induced. Two DNA repair-deficient cell lines with disrupted genes, Rad54/Ku70 or Rev3, were used to screen the Tox21 10K compound library. Possible genotoxicity was based on the presence of a significant increase in cytotoxicity in one or more of the DNA repair-deficient cell lines compared to that observed in the parental DNA repair-proficient cell line. CellTiter Glo viability assay (Promega, Madison, WI) was used to measure cell viability in these cells after compound treatment. This assay includes the data from the wild type cell line.
# Tox21 Assay Protocol Summary: 300 DT40 wild type cells in 5 uL/well were dispensed into white, solid-bottom 1536-well plates using a Multidrop Combi (ThermoFisher Scientific, Waltham, MA) dispenser. After the assay plates were incubated at 37 C/5% CO2 for approximately 0.5 hour, 23 nL of compounds dissolved in DMSO, positive controls or DMSO only was transferred into the assay plate by a pintool work station (Kalypsys, San Diego, CA). The assay plates were incubated at 37 C/5% CO2 for 40 hours. After 5 uL per well of CellTiter-Glo reagent was added into each well of the assay plates, the plates were incubated for 30 min at room temperature and the luminescence intensity of the plates was measured using a ViewLux (PerkinElmer, Shelton, CT) plate reader.
# Potency is the fitted concentration of half-maximal effect.
row,Compound,Potency
1,CCC1CCC(=O)O1 (stereo not given),inactive
2,O=C(O)C(Cl)(Cl)Br,inactive
3,Cc1nnc(-c2ccccc2)c(=O)n1N,inactive
4,COC(=O)Cc1ccccc1,inactive
5,CC(C)(c1ccccc1)c1cc(-n2nc3ccccc3n2)c(O)c(C(C)(C)c2ccccc2)c1,inactive
6,O=P(OCC(Br)CBr)(OCC(Br)CBr)OCC(Br)CBr (stereo not given),41.1 µM (active)
7,CCCC[P+](CC)(CCCC)CCCC (tested in a mixture with another compound),27.5 µM (active)
8,O=C(O)COc1cc(Cl)c(Cl)cc1Cl,inactive
9,CCC1(C2=NCCN2)Cc2ccccc2O1 (stereo not given),5.31 µM (active)
10,CC[N+]1(C)CCCC(OC(=O)C(O)(c2ccccc2)c2ccccc2)C1 (stereo not given),inactive
11,C[CH2][Hg][S]c1ccccc1C(=O)O,376 nM (active) and 172 nM (active)
12,CCCCCBr,inactive
13,CN(C)C(=O)Nc1cccc(OC(=O)NC(C)(C)C)c1,inactive
14,CN(C)c1ccc(N=O)cc1,1.73 µM (active) and 1.93 µM (active)
15,FC(Cl)(Cl)C(F)(Cl)Cl,inactive
16,CN[C@@H](C)[C@H](O)c1ccccc1,inactive
17,O=CC=O,inactive
18,CC(C)(C)NCC(O)c1cc(Cl)c(N)c(C(F)(F)F)c1 (stereo not given),inactive
19,CC(C)(C)CC(C)(C)c1ccc(O)cc1,23.7 µM (active) and 12.2 µM (active)
20,CCC1(CC)C(=O)NC(=O)NC1=O,inactive

row,Compound,Potency
1,CN(C)N,inactive
2,Cc1nc2ccccc2c(=O)n1-c1ccccc1Cl,42.4 µM (active)
3,O=[N+]([O-])O[C@H]1CO[C@H]2[C@@H]1OC[C@H]2O[N+](=O)[O-],inactive
4,CCOC(=O)NC(O)C(Cl)(Cl)Cl (stereo not given),inactive
5,CCNC(=O)NC(=O)/C(C#N)=N/OC,inactive
6,CCC1(CCC(C)C)C(=O)NC(=O)NC1=O,inactive
7,CN1C[C@H](C(=O)N[C@]2(C)O[C@@]3(O)[C@@H]4CCCN4C(=O)[C@H](Cc4ccccc4)N3C2=O)C=C2c3cccc4[nH]cc(c34)C[C@H]21,21.1 µM (active) and 48.8 µM (active) and 22.6 µM (active)
8,CCCC(C)(COC(N)=O)COC(=O)NC(C)C (stereo not given),inactive
9,O=C(Cc1ccccc1)OCCc1ccccc1,68.6 µM (active)
10,C[C@H](N)[C@H](O)c1ccc(O)c(O)c1,13.3 µM (active)
11,C[N+]1(CCC(C(N)=O)(c2ccccc2)c2ccccc2)CCCCC1,inactive
12,CC(C)(C)OOC(C)(C)CCC(C)(C)OOC(C)(C)C,inactive
13,COc1cc(CC(C)N)c(OC)cc1Br (stereo not given),11.2 µM (active) and 29.8 µM (active)
14,NC(=O)CF,inactive
15,N#CC1(N=NC2(C#N)CCCCC2)CCCCC1,inactive
16,COC1CC(=C(c2cccs2)c2cccs2)C[N+](C)(C)C1 (stereo not given),23.7 µM (active)
17,COCc1cnc(C2=NC(C)(C(C)C)C(=O)N2)c(C(=O)O)c1 (stereo not given),inactive
18,O=C(O)C(O)C(O)C(=O)O (stereo not given),inactive
19,CCOC(=O)C1OC1(C)c1ccccc1 (stereo not given),inactive
20,CCCCCl,inactive

# From PubChem BioAssay (Tox21)
